The values that follow come from ChEMBL document CHEMBL3433997, “St. Jude Leishmania screening dataset” (2016).

What all share (format): functional
The target of experiment [1] is Solute carrier family 2, facilitated glucose transporter member 1 (Homo sapiens) (UniProt P11166). In words: ST_JUDE_LEISH: Cytotoxicity at 2uM final concentration against transgenic Leishmania Mexicana promastigotes LmGLUT1 that are glucose transport deficient and complemented with the human glucose transporter GLUT1. Activity is measured by DNA content using SYBR green in vitro.
Chain of Solute carrier family 2, facilitated glucose transporter member 1 (Homo sapiens) (P11166 whole entry): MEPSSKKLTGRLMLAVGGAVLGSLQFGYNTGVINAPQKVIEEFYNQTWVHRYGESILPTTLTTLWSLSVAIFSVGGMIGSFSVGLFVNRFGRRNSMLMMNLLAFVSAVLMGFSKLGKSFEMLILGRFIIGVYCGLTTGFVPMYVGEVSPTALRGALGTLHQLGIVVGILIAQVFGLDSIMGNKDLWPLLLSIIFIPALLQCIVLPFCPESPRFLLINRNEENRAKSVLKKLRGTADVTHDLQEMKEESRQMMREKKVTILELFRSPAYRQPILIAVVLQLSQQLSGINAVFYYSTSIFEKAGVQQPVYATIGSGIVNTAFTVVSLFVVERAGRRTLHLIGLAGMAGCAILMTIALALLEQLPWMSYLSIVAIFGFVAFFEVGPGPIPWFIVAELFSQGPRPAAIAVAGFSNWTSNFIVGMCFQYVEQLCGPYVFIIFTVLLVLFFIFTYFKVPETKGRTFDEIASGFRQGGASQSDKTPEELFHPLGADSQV

In experiment [2] the target is Hexose transporter 1 (Plasmodium falciparum) (UniProt O97467). In words: ST_JUDE_LEISH: Cytotoxicity at 2uM final concentration against transgenic Leishmania Mexicana promastigotes LmPfHT that are glucose transport deficient and complemented with the Plasmodium falciparum hexose transporter. Activity is measured by DNA content using SYBR green in vitro.
Experiment [3] has as its target Glucose transporter (Leishmania mexicana) (UniProt O61059). In words: ST_JUDE_LEISH: Cytotoxicity at 2uM final concentration against transgenic Leishmania Mexicana promastigotes LmGT2 that are glucose transport deficient and complemented with the L. Mexicana glucose transporter 2. Activity is measured by DNA content using SYBR green in vitro.

As a reminder, the inhibition is the drop in the measured response relative to a control, in per cent. For the compound `CN/C(=C\[N+](=O)[O-])NCCSCc1cc(C)c(CN(C)C)s1`, the inhibition was found to be 5.43% in experiment [1], 5.21% in experiment [2] and 5.98% in experiment [3].
As to `CO/C(=C\C=C\c1cc2cc(Cl)c(Cl)cc2[nH]1)C(=O)NC1CC(C)N(C)C(C)C1` (centres undefined), the values for the inhibition in experiment [1], in experiment [2] and in experiment [3] were -2.9%, -0.97% and -1.43%, respectively.
For the compound `COc1cccc(NC(=O)CSc2nc(-c3ccccc3Cl)ns2)c1`, the inhibition was determined as 5.33% in experiment [1], 4.86% in experiment [2] and 6.13% in experiment [3].
For the compound `CC(C)[C@H](NC(=O)c1ccc(O)c(-c2ccc(Cl)c(Cl)c2)c1)C(=O)NC1CCCCCC1`, the inhibition in experiment [1] was 0.48%; in experiment [2], 0.52%; in experiment [3], -4.76%.
In the case of `CC(=O)Nc1nc(C(=O)Nc2ccc(-c3cccc(-c4nc5cccc(C)c5[nH]4)c3)cc2)cs1`, the inhibition in experiment [1] was determined as 8.57%; in experiment [2], 9.26%; in experiment [3] it was 5.38%.
As to `CCCCCCCCCCNCC(O)c1ccc(O)c(C(=O)OC)c1` (centres undefined), the inhibition in experiment [1] was -0.21%; in experiment [2] it was 1.42%; in experiment [3], 0.52%.
In the case of `Cc1cccc(-c2c(C)nc(N)nc2N)c1`, the inhibition was 4.96% in experiment [1], 2.06% in experiment [2] and 1.08% in experiment [3].
The like results for `O=C1COc2ccc3ccccc3c21` were, in that order, -2.29%, 0.78% and -0.4%.
For `CN1CCC(C(=O)Nc2ccc(-c3ccc(-c4nc5ccccc5[nH]4)s3)cc2)CC1`, the results for the inhibition in experiment [1], in experiment [2] and in experiment [3] were 0.79%, -2.31% and 0.49%, respectively.
Consider `O=C1CCCN1CCCNCc1cccc(-c2ccc(-c3nc4cc(C(F)(F)F)ccc4[nH]3)cc2)c1`, for which the inhibition was determined as 13.5% in experiment [1], 13% in experiment [2] and 13% in experiment [3].
On to `CCNc1cc(C(=O)N[C@@H](Cc2ccccc2)[C@H](O)CNCc2cc(OC)cc(OC)c2)cc(N2CCCC2=O)c1`, for which the results for the inhibition in experiment [1], in experiment [2] and in experiment [3] were 7.69%, 9.03% and 6.42%, respectively.
Consider `CCN(CCCN1CCCCC1)c1cc(C)nc(Nc2ccc(C)cc2C(F)(F)F)n1`, for which the inhibition was -1.87% in experiment [1], 0.39% in experiment [2] and -1.54% in experiment [3].
As to `Nc1cccc(CNCc2cccc(-c3cccc(-c4nc5cc(F)ccc5[nH]4)c3)c2)c1`, the figures for the inhibition in experiment [1], in experiment [2] and in experiment [3] were 0.35%, 0.35% and -0.66%, respectively.
